Inconclusive results are not listed. Where a call stands in place of a potency, no number is given. A number with no mark means an inactive call. Calls of active or inactive are those of the source. Calls follow the shape of the dose curve; as a rule, active = well fitted cell-killing curve with a large enough effect in the repeat runs; inconclusive = weak or mixed curves, or effect the other way; inactive = flat fitted curve, though single readings scatter.
test: cAMP Responsive Elements (CRE) small molecule antagonists, cell-based qHTS assay: qHTS cell viability counter screen (AID 2060913); conditions: CRE-bla HEK293T viability, CellTiter-Glo luminescence, 5 h; series mostly up to 92.4 µM; also: nearly all actives have a fitted effect of over 40% in size; also: potency is read from the fitted curve at half-maximal effect
Method in brief: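 Cytotoxicity counter screen multiplexed with the CRE-bla antagonist read: HEK293T cells in DMEM with dialyzed FBS and 25 mM HEPES were treated 3 hrs under 0.25 uM final NKH477, then viability measured by CellTiter-Glo luminescence.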

Structure (SMILES) | Potency | viability change, negative = cytotoxic
CO[Si](CCCNCCN)(OC)OC | inactive | –
CC(CO)c1ccccc1 (stereo not drawn) | inactive | –
CCCCCC[C@@H](O)C/C=C\CCCCCCCC(=O)OCC(O)CO (stereo partly drawn) | inactive | –
Nc1ccc(S(=O)(=O)Nc2ccnn2-c2ccccc2)cc1 | – | 5.89% [at 18.9 µM]
Cc1c(C)c2c(c(C)c1O)CCC(C)(COc1ccc(CC3SC(=O)NC3=O)cc1)O2 (stereo not drawn) | inactive | –
CCCCCCC(C)(C)S | inactive | –
CCCCOC(=O)c1ccccc1C(=O)OCC(CC)CCCC (stereo not drawn) | inactive | –
Cc1ccc2ccccc2n1 | inactive | –
CCCCCCCN | inactive | –
Cc1cc(=O)[nH]c(C(C)C)n1 | inactive | –
O=C(Nc1cccc(C2=NCCN2)c1)Nc1cccc(C2=NCCN2)c1 | – | 0.0426% [at 18.9 µM]
CCOC(=O)[C@H](CCc1ccccc1)N[C@@H](C)C(=O)N1Cc2ccccc2C[C@H]1C(=O)O | inactive | –
CN1CCOC(c2ccccc2)c2ccccc2C1 (stereo not drawn) | inactive | –
Cc1cc(S(=O)(=O)O)ccc1N=Nc1c(O)ccc2ccccc12 | inactive | –
CNc1ccc([N+](=O)[O-])cc1 | inactive | –
CC(C)CC(=O)CC(C)C | inactive | –
OC1(c2ccccc2)CCNCC1 | inactive | –
NC(=O)NS(=O)(=O)c1ccc(Cl)cc1 | inactive | –
CCCCNC1CC(C)(C)NC(C)(C)C1 | inactive | –
OCC1(CO)COCOC1 | inactive | –

Structure (SMILES) | Potency | viability change, negative = cytotoxic
Nc1ccc(S(=O)(=O)Nc2nccs2)cc1 | inactive | –
COc1ccc(/C=C/C(=O)c2ccc(OC)cc2OC)cc1 | inactive | –
C=CCOCC(O)CO (stereo not drawn) | inactive | –
Cc1c(Cl)cccc1Nc1ccccc1C(=O)O | inactive | –
CCOC(=N)CC(=O)OCC | inactive | –
O=[N+]([O-])c1cc[n+]([O-])cc1 | inactive | –
Cc1cc(C(=O)O)ccc1[N+](=O)[O-] | inactive | –
CCCCCCCC/C=C\CCCCCCCC(=O)OCCOC(=O)CCCCCCC/C=C\CCCCCCCC | inactive | –
CC(C)(C)N(CCO)CCO | inactive | –
OC[C@H]1O[C@@H]2O[C@H]3[C@H](O)[C@@H](O)[C@@H](O[C@H]4[C@H](O)[C@@H](O)[C@@H](O[C@H]5[C@H](O)[C@@H](O)[C@@H](O[C@H]6[C@H](O)[C@@H](O)[C@@H](O[C@H]7[C@H](O)[C@@H](O)[C@@H](O[C@H]8[C@H](O)[C@@H](O)[C@@H](O[C@H]9[C@H](O)[C@@H](O)[C@@H](O[C@H]1[C@H](O)[C@H]2O)O[C@@H]9CO)O[C@@H]8CO)O[C@@H]7CO)O[C@@H]6CO)O[C@@H]5CO)O[C@@H]4CO)O[C@@H]3CO | inactive | –
CCC1=C[C@@H]2CN(C1)Cc1c([nH]c3ccccc13)[C@@](C(=O)OC)(c1cc3c(cc1OC)N(C)[C@H]1[C@@](O)(C(=O)OC)[C@H](OC(C)=O)[C@]4(CC)C=CCN5CC[C@]31[C@@H]54)C2 | inactive | –
OCc1cccc(Oc2ccccc2)c1 | inactive | –
O=C(COCCOCCOCC(=O)Nc1c(I)cc(I)c(C(=O)O)c1I)Nc1c(I)cc(I)c(C(=O)O)c1I | inactive | –
OCc1ccccc1O | inactive | –
C/C=C(\C)C(C)=O | inactive | –
O=S(=O)(O)c1ccc2ccccc2c1 | inactive | –
CC(=O)c1ccc2c(c1)N(CCCN1CCC(CCO)CC1)c1ccccc1S2 | inactive | –
Oc1cc(Cl)cc(Cl)c1Cl | 55.8 µM (active) | –
O=C1c2ccccc2C(=O)N1SC1CCCCC1 | inactive | –

test: cAMP Responsive Elements (CRE) small molecule agonists, cell-based qHTS assay: qHTS cell viability counter screen (AID 2060914); conditions: CRE-bla HEK293T viability, CellTiter-Glo luminescence, 5 h; series mostly up to 92.4 µM;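 also: viability read after 3 h of compound exposure; nearly all actives have a fitted effect of over 50% in size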
Method in brief: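 Cytotoxicity counter screen multiplexed with the CRE-bla reporter assay in HEK 293T cells: 3 h compound exposure at 37 °C, followed by CellTiter-Glo luminescence measured in the same wells.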

Structure (SMILES) | Potency | activity change, negative = cytotoxicity
CO[Si](CCCNCCN)(OC)OC | inactive | –
CC(CO)c1ccccc1 (stereo not drawn) | inactive | –
CCCCCC[C@@H](O)C/C=C\CCCCCCCC(=O)OCC(O)CO (stereo partly drawn) | inactive | –
Nc1ccc(S(=O)(=O)Nc2ccnn2-c2ccccc2)cc1 | – | 8.29% [at 18.9 µM]
Cc1c(C)c2c(c(C)c1O)CCC(C)(COc1ccc(CC3SC(=O)NC3=O)cc1)O2 (stereo not drawn) | inactive | –
CCCCCCC(C)(C)S | inactive | –
CCCCOC(=O)c1ccccc1C(=O)OCC(CC)CCCC (stereo not drawn) | inactive | –
Cc1ccc2ccccc2n1 | inactive | –
CCCCCCCN | inactive | –
Cc1cc(=O)[nH]c(C(C)C)n1 | inactive | –
O=C(Nc1cccc(C2=NCCN2)c1)Nc1cccc(C2=NCCN2)c1 | – | 10.9% [at 18.9 µM]
CCOC(=O)[C@H](CCc1ccccc1)N[C@@H](C)C(=O)N1Cc2ccccc2C[C@H]1C(=O)O | inactive | –
CN1CCOC(c2ccccc2)c2ccccc2C1 (stereo not drawn) | inactive | –
Cc1cc(S(=O)(=O)O)ccc1N=Nc1c(O)ccc2ccccc12 | inactive | –
CNc1ccc([N+](=O)[O-])cc1 | inactive | –
CC(C)CC(=O)CC(C)C | inactive | –
OC1(c2ccccc2)CCNCC1 | inactive | –
NC(=O)NS(=O)(=O)c1ccc(Cl)cc1 | inactive | –
CCCCNC1CC(C)(C)NC(C)(C)C1 | inactive | –
OCC1(CO)COCOC1 | inactive | –

Structure (SMILES) | Potency | activity change, negative = cytotoxicity
Nc1ccc(S(=O)(=O)Nc2nccs2)cc1 | inactive | –
COc1ccc(/C=C/C(=O)c2ccc(OC)cc2OC)cc1 | inactive | –
C=CCOCC(O)CO (stereo not drawn) | inactive | –
Cc1c(Cl)cccc1Nc1ccccc1C(=O)O | inactive | –
CCOC(=N)CC(=O)OCC | inactive | –
O=[N+]([O-])c1cc[n+]([O-])cc1 | inactive | –
Cc1cc(C(=O)O)ccc1[N+](=O)[O-] | inactive | –
CCCCCCCC/C=C\CCCCCCCC(=O)OCCOC(=O)CCCCCCC/C=C\CCCCCCCC | inactive | –
CC(C)(C)N(CCO)CCO | inactive | –
OC[C@H]1O[C@@H]2O[C@H]3[C@H](O)[C@@H](O)[C@@H](O[C@H]4[C@H](O)[C@@H](O)[C@@H](O[C@H]5[C@H](O)[C@@H](O)[C@@H](O[C@H]6[C@H](O)[C@@H](O)[C@@H](O[C@H]7[C@H](O)[C@@H](O)[C@@H](O[C@H]8[C@H](O)[C@@H](O)[C@@H](O[C@H]9[C@H](O)[C@@H](O)[C@@H](O[C@H]1[C@H](O)[C@H]2O)O[C@@H]9CO)O[C@@H]8CO)O[C@@H]7CO)O[C@@H]6CO)O[C@@H]5CO)O[C@@H]4CO)O[C@@H]3CO | inactive | –
CCC1=C[C@@H]2CN(C1)Cc1c([nH]c3ccccc13)[C@@](C(=O)OC)(c1cc3c(cc1OC)N(C)[C@H]1[C@@](O)(C(=O)OC)[C@H](OC(C)=O)[C@]4(CC)C=CCN5CC[C@]31[C@@H]54)C2 | inactive | –
OCc1cccc(Oc2ccccc2)c1 | inactive | –
O=C(COCCOCCOCC(=O)Nc1c(I)cc(I)c(C(=O)O)c1I)Nc1c(I)cc(I)c(C(=O)O)c1I | inactive | –
OCc1ccccc1O | inactive | –
C/C=C(\C)C(C)=O | inactive | –
O=S(=O)(O)c1ccc2ccccc2c1 | inactive | –
CC(=O)c1ccc2c(c1)N(CCCN1CCC(CCO)CC1)c1ccccc1S2 | inactive | –
Oc1cc(Cl)cc(Cl)c1Cl | inactive | –
O=C1c2ccccc2C(=O)N1SC1CCCCC1 | inactive | –
